Reference: PubChem BioAssay AID651813 (National Center for Advancing Translational Sciences (NCATS), 2012)
Hit rate of the full screen: of about 2,100 compounds, about 1,100 (52%) were called active. Another 27% or so got no clear call; they are omitted. The set was probably picked from earlier hits. This is one part of the list. Values without a mark were called inactive. Calls follow the shape of the dose curve; as a rule, active = well fitted inhibition curve with a large enough effect; inconclusive = small, poorly fitted or top-dose-only effect; inactive = no such curve, though single readings can be large or run the other way.

molecular target: DNA dC->dU-editing enzyme APOBEC-3G (Homo sapiens) (UniProt Q9HC16); assay: qHTS for inhibitors of Vif-A3G interactions: Cherry picks counterscreen; conditions: HeLa A3G-eYFP + Vif (tagged APOBEC3G with the HIV-1 protein that degrades it), eYFP fluorescence, 24 h;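 also: hits raise yellow fluorescence by blocking Vif-driven A3G-eYFP degradation; nearly all actives have a fitted effect of over 70% in size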;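 as to max response: max response given as percent of control signal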
Outline: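 Readout is eYFP fluorescence (488 nm excitation, 500-530 nm emission) measured on Acumen Explorer after 24 h compound exposure, several concentrations, at 37 deg C. Cells: HeLa stably co-expressing Vif and C-terminally eYFP-tagged A3G; MG132 positive control.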
Potency is read from the fitted curve at half-maximal effect.

Sequence of DNA dC->dU-editing enzyme APOBEC-3G (Homo sapiens) (Q9HC16 whole entry, looked up): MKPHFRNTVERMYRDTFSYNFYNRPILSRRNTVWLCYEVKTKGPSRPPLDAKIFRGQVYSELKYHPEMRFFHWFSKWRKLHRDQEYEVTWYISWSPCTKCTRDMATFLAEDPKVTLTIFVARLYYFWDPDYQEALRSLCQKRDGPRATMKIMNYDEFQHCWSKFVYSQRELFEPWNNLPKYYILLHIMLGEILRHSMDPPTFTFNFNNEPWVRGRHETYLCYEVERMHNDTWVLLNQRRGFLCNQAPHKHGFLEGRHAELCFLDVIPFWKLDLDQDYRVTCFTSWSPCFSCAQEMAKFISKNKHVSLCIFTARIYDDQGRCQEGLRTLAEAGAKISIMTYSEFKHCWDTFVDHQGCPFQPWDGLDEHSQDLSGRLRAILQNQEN

SMILES | Potency | max response
Nc1[nH]c2cc([N+](=O)[O-])ccc2c1-c1ccccn1 | 4.61 µM (active) | 
Cc1cc(C)c(C(=O)N(CCN(C)C)CC2CCCN(Cc3ccccc3F)C2)o1 (configuration not stated) |  | 0.428%
O=C(Nc1nnc(-c2ccc3c(c2)CCCC3)o1)c1c(F)cccc1F |  | 11.9%
Cc1ccc(C2=NN(C(=O)c3cccs3)C(c3ccccc3O)C2)cc1 (configuration not stated) |  | 20.9%
Cc1ccc(C2=NN(S(=O)(=O)c3ccccc3)C(c3ccccc3O)C2)cc1 (configuration not stated) | 13 µM (active) | 
CCN(CC)c1ccc2cc(C(N)=O)c(=N)oc2c1 |  | 60.6%
CC1CC(C)CN(CC(=O)c2c[nH]c3ccccc23)C1 (configuration not stated) | 18.4 µM (active) | 
NC(=O)c1cccc(-c2ccnc3c2CC(C(=O)NCc2ccco2)O3)c1 (configuration not stated) | 17.7 µM (active) | 
CN(C)c1ccc(/C=C/c2cc(/C=C/c3ccc(N(C)C)cc3)c3ccccc3n2)cc1 | 3.66 µM (active) | 
COc1cccc(/C(O)=C/c2nc3ccc(C(=O)NCCc4cccc(C)c4)cc3[nH]c2=O)c1 | 13 µM (active) | 
Clc1ccccc1C1CC(c2ccccc2)=Nc2ccccc2N1 (configuration not stated) |  | -7.91%
Cc1ccc(NC(=O)/C=C/c2ccc([N+](=O)[O-])s2)c(C)c1 | 10.3 µM (active) | 
CCN1C/C(=C/c2cccc([N+](=O)[O-])c2)C(=O)/C(=C/c2cccc([N+](=O)[O-])c2)C1 | 5.59 µM (active) | 
COc1cccc(C(=O)N/N=C/C(Br)=C/c2ccccc2)c1 | 2.23 µM (active) | 
Cc1ccc(NC(=O)/C(C#N)=C\c2ccc(-c3ccc(Cl)cc3)o2)c(C)c1 | 5.8 µM (active) | 
CCOC(=O)c1cc2n(c1/N=C/N(C)C)-c1ccccc1C2=O | 16.4 µM (active) | 
O=C(Cn1nc2c(cc1=O)CCCC2)NCc1ccc(Cl)cc1 | 13 µM (active) | 
CCOC(=O)N1C/C(=C\c2ccccc2)C(=O)/C(=C/c2ccccc2)C1 | 8.86 µM (active) | 
Cc1ccc(NC(=S)N/N=C2\CCCCC2C)cc1 (configuration not stated) |  | -4.1%
COC(=O)c1ccc(Cl)cc1NC(=O)N1CC=C(c2c[nH]c3ccccc23)CC1 | 23.1 µM (active) | 
COC(=O)Cn1c(C)c(/C=C/c2cc[n+](C)cc2)c2ccccc21 | 9.2 µM (active) | 

SMILES | Potency | max response
O=[N+]([O-])c1ccc(N/N=C/c2sc(N3CCOCC3)nc2-c2ccccc2)c(S(=O)(=O)Nc2ccccc2Cl)c1 | 2.91 µM (active) | 
Nc1nonc1-c1nc2ccccc2n1Cc1ccc(F)cc1 | 12.5 µM (active) | 
COc1cccc(/C=N/NC(=O)c2cc3c(OC)c(OC)ccc3[nH]2)c1OC | 7.9 µM (active) | 
COc1ccccc1CCC(=O)Nc1ccc2c(c1)c(=O)n(C)n2-c1cccs1 | 3.53 µM (active) | 
COc1cc(SC)ccc1C(=O)N1CCN(c2ccccc2OC)CC1 | 5.59 µM (active) | 
CCCCCn1c(=O)[nH]c2cc(C(=O)Nc3cc(OC)cc(OC)c3)ccc2c1=O |  | -23.9%
CCN(Cc1ccccc1)c1ccc(/C=C/c2nccc3ccccc23)cc1 | 13 µM (active) | 
NC(=O)c1ccc(Cn2c(C(=O)c3cc(Cl)c(N)c(Cl)c3)c3ccccc3[n+]2[O-])cc1 | 11.2 µM (active) | 
O=C(NCC1CCCO1)c1nn2c(C(F)(F)F)cc(-c3cc(Br)cs3)nc2c1Br (configuration not stated) | 16.4 µM (active) | 
C/C(CCc1ccc2c(c1)OCO2)=N\NC(=S)NC(C)C |  | 4.06%
COc1cc(NC(=O)C2=C(N3CCOCC3)/C(=C\c3ccc(N(C)C)cc3)CCC2)cc(OC)c1OC | 3.53 µM (active) | 
CN(C)c1ccc2nc3c(=O)[nH]c(=O)nc-3n(CC(O)C(O)C(O)CO)c2c1 (configuration not stated) |  | 0.486%
O=C(NC(=S)Nc1ccccc1N1CCCCC1)c1ccccc1 |  | 8.17%
Cc1c(C(=O)N2CCOCC2)[nH]c2c1C(=O)CC(c1ccccc1Cl)C2 (configuration not stated) | 8.86 µM (active) | 
CCOC(=O)/C=c1/s/c(=C\c2c(OC)ccc3ccccc23)c(=O)n1CC(=O)NCC1CCCO1 (configuration not stated) | 11.2 µM (active) | 
CCOC(=O)c1c(C)[nH]c(C(=O)N/N=C/c2cccc(OC)c2)c1C | 15.8 µM (active) | 
CN(C)c1ccc2ccc3cccc4ccc1c2c34 | 13 µM (active) | 
O=C(O)c1ccccc1N/N=C/c1c(Sc2nnnn2-c2ccccc2)nc2ccccn2c1=O | 4.44 µM (active) | 
CC(=Nc1ccccc1)C1=C(O)C(Cc2ccccc2)NC1=O (configuration not stated) | 0.396 µM (active) | 
O=C1Nc2ccc(Br)cc2C12NNc1ccccc1O2 (configuration not stated) | 15.8 µM (active) | 
CCOC(=O)c1ccc(/C=C2/C=C(c3ccccc3)N(c3ccc(Cl)c(C(=O)O)c3)C2=O)cc1 | 20.6 µM (active) | 

SMILES | Potency | max response
CC(=O)c1cc2c(cc1NS(=O)(=O)c1ccc(C)cc1)OCCO2 | 12.5 µM (active) | 
CCN1C(=O)/C(=C/C=C2\N(CC)c3cc(S(=O)(=O)N(C)C)ccc3N2c2ccccc2)SC1=S | 1.12 µM (active) | 
COC(=O)C1CCC(=O)N1C(c1ccc(OC)cc1)c1cc(OC)c(OC)c(OC)c1 (configuration not stated) | 0.559 µM (active) | 
Cc1[nH]c2ccccc2c1/C=C/c1ccc2ccccc2n1 | 16.4 µM (active) | 
O=C(NC(=S)N1CCN(C2CCCCC2)CC1)c1ccccc1 |  | -11.9%
CC(OC(=O)/C(C#N)=C/c1ccc(N(C)C)cc1)C(=O)N(C)Cc1ccccc1 (configuration not stated) | 23.1 µM (active) | 
Cc1cc(C)n(-c2nnc3n2N=C(c2c[nH]c4ccccc24)CS3)n1 | 6.27 µM (active) | 
CCc1cc[n+](-c2nc3ccccc3nc2[N-]S(=O)(=O)c2ccc(Br)s2)cc1 | 23.1 µM (active) | 
C=CCN1C=CC(=C/C=C(/C#N)C(=O)OCC)C=C1 | 3.66 µM (active) | 
CCn1cc(/C=C/c2cc[n+](C)cc2)c2ccccc21 | 1.77 µM (active) | 
CCN(CC)c1nc(C)c(C(=S)Nc2cc([N+](=O)[O-])ccc2Cl)s1 |  | -7.53%
COc1ccc(/C=c2\s/c(=C/C(=O)c3ccc(C)cc3)[nH]c2=O)c(OC)c1 | 20.6 µM (active) | 
COc1ccc(NC(=O)C2Cc3c(-c4cccc(C(C)=O)c4)ccnc3O2)cc1 (configuration not stated) | 3.96 µM (active) | 
COc1ccc(/C=C2\Oc3cc(OC(=O)N4CCOCC4)ccc3C2=O)c(OC)c1 |  | -18.4%
COc1cc(/C=C2\SC(N)=NC2=O)cc(Br)c1O | 17.7 µM (active) | 
Cc1cc(NC(=O)/C(C#N)=C/c2ccc(-c3ccc(SC(F)F)cc3)o2)n(-c2ccccc2)n1 | 4.61 µM (active) | 
O=C(/C=C/c1ccc([N+](=O)[O-])o1)NNC(=O)c1ccc(F)cc1 | 7.9 µM (active) | 
CCCCCCCNc1ccc(/C=C/c2ccnc3ccccc23)cc1 | 11.6 µM (active) | 
CNC(=S)N/N=C(\C)c1ccc(Cl)s1 |  | 0.869%
COCCNC(=O)C(=O)Nc1ccc2c(c1)N(S(=O)(=O)c1cccs1)CCC2 | 6.27 µM (active) | 
